HEK cytotox – cytotoxic compounds in HEK 293 cells; HEK 293 viability, ATP luminescence (CellTiter-Glo), 48-72 h; Potency, µM (series often up to 115 µM), usual class: inhibitors; 94,000 compounds, 6.6% hits; AID 1345083; further: nearly all actives have a fitted effect of over 60% in size
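Cytotoxicity was scored by loss of ATP-coupled luminescence (CellTiter-Glo) in HEK 293 cells. Compound treatment ran 48 or 72 hr at 37 degree Celsius, 5% CO2, 95% humidity.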
FLuc inh – blocks purified firefly luciferase enzyme activity. P08659. purified P. pyralis luciferase, luminescence, biochemical. Potency, µM (doses to about 115 µM), hits mostly inhibitors. 76,000 compounds, 2.5% hits. AID 1347043; further: nearly all actives have a fitted effect of over 65% in size
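Luminescence read by CCD imager after adding enzyme (10nM final) to wells holding compound, titrated in qHTS. Substrates 10uM each D-luciferin and ATP; buffer 50mM Tris acetate pH 7.5, 10mM Mg acetate, Tween-20, BSA.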
hNpr1 antagonist – blocks ANP-stimulated signaling of human Npr1 receptor. 76,000 compounds, 1.6% hits. P16066. HEK293 hNpr1 GloSensor cGMP, ANP-stimulated luminescence. Potency, µM (top dose mostly 46.3 µM), hits mostly inhibitors; calls by dose curve; further: nearly all actives have a fitted effect of over 60% in size
Target sequence (P16066 whole entry, looked up): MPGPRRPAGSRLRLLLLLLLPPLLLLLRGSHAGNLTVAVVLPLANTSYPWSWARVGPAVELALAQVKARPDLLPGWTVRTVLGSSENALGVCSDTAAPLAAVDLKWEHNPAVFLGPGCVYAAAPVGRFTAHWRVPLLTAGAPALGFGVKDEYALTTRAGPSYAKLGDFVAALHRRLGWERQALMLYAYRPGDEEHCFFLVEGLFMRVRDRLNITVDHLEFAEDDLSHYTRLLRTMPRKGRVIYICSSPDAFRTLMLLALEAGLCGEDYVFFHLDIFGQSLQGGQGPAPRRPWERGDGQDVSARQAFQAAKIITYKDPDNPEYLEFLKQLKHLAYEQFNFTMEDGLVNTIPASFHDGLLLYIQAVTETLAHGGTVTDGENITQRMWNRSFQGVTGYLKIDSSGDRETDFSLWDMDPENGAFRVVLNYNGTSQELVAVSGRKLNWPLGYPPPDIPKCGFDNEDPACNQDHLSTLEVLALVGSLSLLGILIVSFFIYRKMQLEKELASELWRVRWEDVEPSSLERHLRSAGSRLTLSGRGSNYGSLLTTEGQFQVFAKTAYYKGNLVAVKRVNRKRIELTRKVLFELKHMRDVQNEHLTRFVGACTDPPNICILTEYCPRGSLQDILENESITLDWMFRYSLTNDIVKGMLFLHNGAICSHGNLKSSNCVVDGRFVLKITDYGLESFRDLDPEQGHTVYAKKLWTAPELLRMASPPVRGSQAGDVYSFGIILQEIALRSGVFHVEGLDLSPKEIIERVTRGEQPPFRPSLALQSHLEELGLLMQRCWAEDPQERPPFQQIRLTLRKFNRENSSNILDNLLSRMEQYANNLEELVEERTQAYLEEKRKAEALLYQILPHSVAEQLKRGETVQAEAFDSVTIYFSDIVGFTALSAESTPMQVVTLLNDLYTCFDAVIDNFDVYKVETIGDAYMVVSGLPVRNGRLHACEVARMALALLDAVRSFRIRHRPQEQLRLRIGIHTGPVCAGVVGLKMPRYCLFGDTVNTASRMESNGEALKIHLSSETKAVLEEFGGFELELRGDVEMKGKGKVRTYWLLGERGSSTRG
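Compound pre-incubated 30 min at room temperature on GloSensor-loaded HEK293 cells stably carrying hNpr1 and the pGS-40F cGMP biosensor. Stimulation uses hNppA at 0.1 nM final; luminescence is taken at baseline and 20 min post-agonist.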
3T3 cytotox – NIH 3T3 cell cytotoxicity. NIH 3T3 viability, CellTiter-Glo ATP luminescence, 48-72 h. Potency, µM (doses to about 96.7 µM), actives largely listed as inhibitors. 94,000 compounds, 4.3% hits. AID 1345082; further: nearly all actives have a fitted effect of over 55% in size
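Luminescent ATP readout (CellTiter-Glo, 10 min RT) after 48 or 72 hr compound exposure of NIH 3T3 cells seeded at 400 cells/well in 1536-well format; quantitative HTS.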
Of the large screens only hits and unclear results are named; the others gave an inactive call; ! = not active in a repeat. An excerpt weighted towards active compounds, which were near 11% of everything screened. Unless noted, the call rests on the fitted dose curve; in most records, active means well fitted curve in the direction sought with a large enough effect; inconclusive means small, poorly fitted or top-dose-only effect, or another doubt; inactive means no such curve, though single readings can be large; an effect the other way counts as inactive or inconclusive.

Cc1ccc(C(=O)N2CCC(N3C(=O)c4c(c(C)nn4-c4ccccc4)C3C3CC3)C2)cc1 (stereo not drawn)	HEK cytotox 25µM, 3T3 cytotox 18µM (no result: FLuc inh, hNpr1 antagonist)
O=C(CC1CC1)N1CCC(Oc2cnc3c(ccn3-c3cncnc3)c2)CC1	HEK cytotox inconclusive, 3T3 cytotox inconclusive
CC1CCN(C(=O)c2cc3n(n2)CC(c2ccc(Cl)cc2)OC3)CC1 (stereo not drawn)	HEK cytotox inconclusive, hNpr1 antagonist inconclusive, 3T3 cytotox 40µM
COc1ccc2nc([C@H]3CCN(Cc4ccccc4)C3)[nH]c2c1	HEK cytotox inconclusive, FLuc inh 22µM, 3T3 cytotox inconclusive
CCn1c2c(c(=O)n1Cc1ccccc1)CCN(Cc1cncc(OC)c1)C2	3T3 cytotox 79µM
Cc1noc(C)c1-c1cc2cc(CO)oc2c(NCCOc2ccccc2)n1	HEK cytotox inconclusive, 3T3 cytotox inconclusive
CCC1Oc2ccc(NC(=O)c3ccccc3F)cc2CN(CCc2ccc(OC)c(OC)c2)C1=O (stereo not drawn)	HEK cytotox inconclusive, 3T3 cytotox 39.8µM
Cc1csc(NC(=O)C2CC(=O)N(c3n[nH]c4ccccc34)C2)n1 (stereo not drawn)	none
CCCc1nc(NCc2ccc(-c3noc(C)n3)cc2)c2cnn(C)c2n1	HEK cytotox 18µM, hNpr1 antagonist 11µM, 3T3 cytotox inconclusive
Clc1ccc(CNc2nc(-c3ccccc3)no2)cc1	HEK cytotox inconclusive, FLuc inh 16µM, 3T3 cytotox inconclusive
CC(C)OCCCNc1ncnc2c1CN(C1CCCC1)C(=O)CN2C	none (no result: FLuc inh, hNpr1 antagonist)
O=C(NCc1cc(F)ccc1F)C1CCN(C(=O)c2ncn3c2COC(c2ccc(F)cc2)C3)CC1 (stereo not drawn)	FLuc inh 45µM
CN(CC(=O)N1CCC(CCOc2ccc(F)cc2)C1)S(=O)(=O)c1ccc2c(c1)oc(=O)n2C (stereo not drawn)	HEK cytotox 35.5µM, hNpr1 antagonist inconclusive, 3T3 cytotox inconclusive
Cc1ccc(-n2nc(C)c([C@H]3C=C[C@@H](OC(=O)Nc4cccc(F)c4)C3)c2C)cc1Cl	HEK cytotox inconclusive, 3T3 cytotox inconclusive
O=C(Cc1cccc(Cl)c1)N1CCC(C(=O)N2CCC(N3Cc4ccccc4C3=O)CC2)CC1	HEK cytotox 50µM, 3T3 cytotox inconclusive (no result: FLuc inh, hNpr1 antagonist)
COc1cccc(CC(=O)N2CCCN(Cc3ccncc3)C(c3ccccc3)CC(=O)NCC2)c1 (stereo not drawn)	HEK cytotox inconclusive
Cc1ccc(S(=O)(=O)N2CCCC(CCC(=O)NCc3cccc(F)c3)C2)cc1 (stereo not drawn)	HEK cytotox inconclusive, 3T3 cytotox inconclusive
O=C(NCc1ccccc1)C1=NO[C@@H]2CN(Cc3cccc(F)c3)C[C@H]12	HEK cytotox 45µM, 3T3 cytotox inconclusive
COC[C@@H]1CN(C(=O)c2ccncc2)C[C@H]1c1ccccn1	none (no result: FLuc inh, hNpr1 antagonist)
Cc1ccccc1-c1cc(O)c2c(c1)CNCCO2	none
O=c1[nH]c(C2CCCN(Cc3cccc(-c4ccsc4)c3)C2)nc2ccc(F)cc12 (stereo not drawn)	HEK cytotox 22µM, 3T3 cytotox 28µM!
Cc1ccccc1C(=O)N1CCCC1C(=O)N1CCC2(CC1)CC(=O)Nc1ccccc1O2 (stereo not drawn)	none (no result: FLuc inh, hNpr1 antagonist)
Cc1nc(N2CCC(NC(=O)c3nn(C)c4ccccc34)CC2)cc(C(F)(F)F)n1	HEK cytotox 45µM, hNpr1 antagonist inconclusive, 3T3 cytotox inconclusive
COC[C@@H]1CN(Cc2cccc(OC)c2OC)C[C@H]1c1ccncc1	HEK cytotox 40µM, 3T3 cytotox inconclusive
COc1ccc(-c2cc(N3CCCC(NC(=O)c4ccc(C(F)(F)F)cc4)C3)n[nH]2)cc1 (stereo not drawn)	HEK cytotox inconclusive, 3T3 cytotox 45µM
Cc1nn(-c2ccccc2)c2c1C(C1CC1)N(C1CN(C(=O)c3ccc(C(F)(F)F)cc3)C1)C2=O (stereo not drawn)	HEK cytotox inconclusive (no result: FLuc inh, hNpr1 antagonist)
O=C1NCCCCCCN(C(=O)Nc2ccccc2)[C@H]2C[C@H](c3nc(Cc4ccccc4)no3)C[C@@H]12	HEK cytotox inconclusive
CC(C)NC(=O)N1CCC2(CC1)CC(CCOc1ccncc1)CCO2 (stereo not drawn)	none (no result: FLuc inh, hNpr1 antagonist)
COc1ccc(C(=O)NC[C@@H]2CC[C@H]3C[C@@H]2C3(C)C)cc1	HEK cytotox 100µM, hNpr1 antagonist inconclusive, 3T3 cytotox inconclusive
Cc1noc2c(-c3ccc(N4CCOCC4)cc3)cc(-c3ccccc3)nc12	HEK cytotox inconclusive, 3T3 cytotox inconclusive
COCCNC(=O)C1(C)CCc2cnc(Nc3ccccc3)nc21 (stereo not drawn)	HEK cytotox inconclusive, 3T3 cytotox 79µM
Cn1nc(-c2nncn2Cc2ccccc2)c2c1CCN(C(=O)c1[nH]nc3c1COc1ccccc1-3)C2	HEK cytotox inconclusive
N#Cc1cccc(CN2CC[C@@H]3OCC(=O)N(Cc4c[nH]c5ccccc45)[C@H]3CC2)c1	HEK cytotox 100µM, 3T3 cytotox inconclusive
Cc1nn(C)c2nc(-c3ccccn3)nc(NCc3ccc4c(c3)OCO4)c12	HEK cytotox 31.6µM, FLuc inh inconclusive, 3T3 cytotox 28.2µM
Cc1ccc(C(=O)N2CCCn3cc(-c4cccc(C#N)c4)nc32)cc1	FLuc inh inconclusive
O=C(NCc1cccnc1)c1ccc(N2CCC(NCCCn3ncc4ccccc43)CC2)cc1	HEK cytotox inconclusive, 3T3 cytotox 17.8µM
Cc1nn(-c2ccccc2)c2c1C(C)N(C1CCN(C(=O)NC(C)C)CC1)C2=O (stereo not drawn)	3T3 cytotox inconclusive (no result: FLuc inh, hNpr1 antagonist)
CC(C)OCCCNC(=O)CCC1CCN(C(=O)c2ccccc2F)CC1	none
Cc1oc(C(O)c2ccccc2F)nc1C(=O)Nc1ccccc1 (stereo not drawn)	HEK cytotox inconclusive, FLuc inh inconclusive, 3T3 cytotox inconclusive
Cc1noc(-c2cccc(OC3CN(C(=O)NC4CCCC4)C3)c2)n1	HEK cytotox 79.4µM, 3T3 cytotox inconclusive
COc1ccccc1Nc1ccnc(N2CCC[C@H]2C(=O)NC(C)C)n1	none (no result: FLuc inh, hNpr1 antagonist)
O=C(c1ccc2cc[nH]c2c1)N1CCC2(CC1)N=C(c1ccccc1)NO2	HEK cytotox inconclusive, FLuc inh 28µM
COc1ccc(NC(=O)Cn2c(-c3ccccc3)nc(C)cc2=O)cc1	HEK cytotox inconclusive, 3T3 cytotox inconclusive
C[S+](=O)([O-])N1CCC(Cn2ccc3c(N4CCOCC4)nc(-c4cccnc4)cc32)CC1	3T3 cytotox 7.1µM
CCn1ccnc1CN(C)Cc1cn(Cc2ccccc2)nc1-c1ccc2c(c1)OCO2	HEK cytotox inconclusive, 3T3 cytotox inconclusive
c1ccc(CN2C[C@@H]3C[C@H]2CN3Cc2cn(-c3ccccc3)nn2)cc1	none
O=C(NC1CCOCC1)c1ccnc(-c2nnc3ccc(Nc4ccccc4)nn23)c1	3T3 cytotox inconclusive
CN1c2cc(C(=O)N3CCN(c4ccccc4F)CC3)ccc2C(=O)N2CCCC21 (stereo not drawn)	none
O=C1NC(=NC2CCCCC2)C2(CCN(Cc3ccsc3)C2)N1c1cccnc1 (stereo not drawn)	3T3 cytotox inconclusive (no result: FLuc inh, hNpr1 antagonist)
O=c1c2nc(-c3ccc(O)c(F)c3)ccc2ncn1Cc1ccccn1	3T3 cytotox 79µM
Cc1ccc(NC(=O)N2CCc3c(C(=O)NC(C)C)cccc32)cc1	HEK cytotox inconclusive, FLuc inh 0.32µM, hNpr1 antagonist 0.56µM, 3T3 cytotox inconclusive

From PubChem
